Hit rate of the full screen: of about 420,000 compounds, about 50,000 (12%) were called active. Roughly 26% stayed inconclusive and do not appear here. The entries come from a sample that favours actives as a whole. Unmarked numbers belong to inactive results. Calls come from the whole dose curve; as a rule, active = well fitted inhibition curve with a large enough effect; inconclusive = small, poorly fitted or top-dose-only effect; inactive = flat fitted curve, though single readings scatter.
Assay: qHTS for Inhibitors of human tyrosyl-DNA phosphodiesterase 1 (TDP1): qHTS in cells in presence of CPT; note: nearly all actives have a fitted effect of over 55% in size
Conditions: chicken DT40 Tdp1-/-;hTDP1 cells + 20 nM CPT, ATP luminescence, 48 h; series mostly up to 46.2 µM; activity change, negative = growth inhibition: at the top concentration
Procedure, shortened: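 Chicken DT40 Tdp1-/- cells stably complemented with human TDP1 were seeded at 400 cells/well in medium containing 20 nM camptothecin, exposed to pin-transferred compounds, and grown at 37 °C for at least 48 hr. Viability was read as ATP luminescence.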
% is set by controls: 0 for no effect and ±100 for the full control effect; potency is the fitted concentration of half-maximal effect.

| SMILES | Potency | activity change, negative = growth inhibition |
| --- | --- | --- |
| CC(C)c1cc(C(=O)O)n[nH]1 | – | 2.99% |
| CCCCN(CC)C(=O)c1ccc2c(c1)OCO2 | – | -16.7% |
| C=CC[C@H](CC(=O)OC(C)(C)C)C(=O)OC[C@H]1CCCN1C(=O)[C@H](CC=C)CC(=O)N(CCO)Cc1ccccc1 | 16.4 µM (active) | – |
| CS(=O)(=O)Nc1cccc(-c2cn3ccccc3n2)c1 | – | -27.7% |
| COc1ccccc1OCc1ccc(C(=O)NC(C)c2ccccc2)o1 (stereo not drawn) | – | 1.09% |
| Cc1noc(C)c1C(=O)N1CCOCC1 | – | -8.25% |
| Cc1cc(C)c(S(=O)(=O)NN=C2c3ccccc3[C@H]3Cc4csc[n+]4[C@@H]23)c(C)c1 | 29.1 µM (active) | – |
| CCc1nnc(NC(=O)c2cc(S(=O)(=O)N3CCN(CC)CC3)ccc2Cl)s1 | – | 4.17% |
| Cc1ccc(S(=O)(=O)N2CCC(C(=O)NCC3CCCO3)CC2)cc1 (stereo not drawn) | – | -17% |
| O=C(Nc1cccc(F)c1)[C@@H]1CCCN1 | – | 2.38% |
| Cc1c(Cl)cccc1NC(=O)CCS(=O)(=O)c1ccc2c(c1)oc(=O)n2C | – | -7.1% |
| COc1ccc(CC2c3cc(OC)c(OC)cc3CC[N+]2(C)CCC(=O)OCCCCCOC(=O)CC[N+]2(C)CCc3cc(OC)c(OC)cc3C2Cc2ccc(OC)c(OC)c2)cc1OC (stereo not drawn) | 16.4 µM (active) | – |
| CNC(=S)NNC(=O)c1ccc(N(C)C)cc1 | – | 4.25% |
| CC(=O)Nc1cccc(-c2cc3nc(NCc4cccnc4)n(C)c(=O)c3s2)c1 | – | -19.4% |
| O=C(CSc1nc2ccccc2c(=O)n1Cc1ccc(F)cc1)NCC1CCCO1 (stereo not drawn) | – | -24.9% |
| O=C(NC(=S)Nc1ncccn1)c1ccccc1Br | – | -26.7% |
| CC(=O)c1c(C)[nH]c(C(=O)Nc2cc(S(=O)(=O)N(C)C)ccc2C)c1C | – | -11.6% |
| CCCC(=O)N1CCC1(C)C(=O)NCc1ccc(SC)cc1 (stereo not drawn) | – | -26.1% |
| CCn1c(SCC(=O)Nc2ccc3c(c2)OCCO3)nnc1-c1ccncc1 | – | 3.72% |
| COc1cccc(N2CC(NC(=O)/C=C\c3ccccc3)CC2=O)c1 (stereo not drawn) | – | -23.1% |
| O=C(O)c1cc(S(=O)(=O)Nc2ccc3cn[nH]c3c2)ccc1Br | – | -23% |
| Cc1ccn2c(=O)c(C(=O)NCCC3=CCCCC3)c(O)nc2c1 | 23.1 µM (active) | – |
| O=Cc1c(NCCCN2CCCC2=O)c2ccccc2[nH]c1=O | – | 1.3% |
| COc1cc(NS(=O)(=O)c2ccc(NC(=S)NC(=O)c3ccc(Br)cc3)cc2)ncn1 | – | -7.13% |
| COc1ccccc1NC(=O)c1ccc(N2CC3CC(C2)c2cccc(=O)n2C3)c(NC(=O)c2cccnc2)c1 (stereo not drawn) | – | -14.7% |
| COc1ccc(C(=O)n2nc(-c3ccc(C)cc3)nc2N)cc1OC | 13 µM (active) | – |

| SMILES | Potency | activity change, negative = growth inhibition |
| --- | --- | --- |
| Cc1ccc(NC(=O)Cn2c(C)csc2=O)cc1 | – | 5.41% |
| COc1ccc(C(=O)CN2C(=O)NC3(CCc4ccccc43)C2=O)c(OC)c1 (stereo not drawn) | – | -14.2% |
| CCN(CC)CCCN1C(=O)C(=O)/C(=C(/O)c2c(C)nc3ccccn23)C1c1ccc(C)o1 (stereo not drawn) | – | -12.8% |
| CCCCCCC(O)(CCN1CCCCC1)c1ccccc1 (stereo not drawn) | – | 6.69% |
| CCN1CCC(O)(/C=C/c2ccc(C)cc2)C(C(=O)/C=C/c2ccc(C)cc2)C1 (stereo not drawn) | 3.66 µM (active) | – |
| N#C/C(=C\c1ccccc1)c1n[nH]c(Cn2cncn2)n1 | inactive | – |
| CSc1ccc(CNCCN2CCOCC2)cc1 | – | -4.96% |
| CCCOC(=O)c1ccc(N2C(=O)c3ccccc3C2=O)cc1 | – | -3.9% |
| Cc1cc(C)nc(/N=C2\NC(=O)CC(C(=O)O)N2c2ccc(Cl)cc2Cl)n1 (stereo not drawn) | – | -8.38% |
| Cc1ccc2nc(-c3ccncc3)cc(C(=O)Nc3ccc4c(c3)OCCO4)c2c1 | 18.4 µM (active) | – |
| O=C(CC12CC3CC(CC(C3)C1)C2)Nc1ccc2c(c1)COC2=O | 13 µM (active) | – |
| O=C(c1ccc2c(c1)N(Cc1ccc(F)cc1)C(=O)CS2)N1CCOCC1 | – | -2.88% |
| Cc1cccc(N2CCN(C3=C(c4ccccc4)C(=O)c4ccccc43)CC2)c1C | 7.31 µM (active) | – |
| COc1ccc(-c2cc3ccc(OCc4nn[nH]n4)cc3oc2=O)cc1 | inactive | – |
| CCCCn1c(SCC(=O)N2CCCC2=O)nc2cc(S(N)(=O)=O)ccc21 | – | -16% |
| COc1ccnc(Oc2ccccc2)n1 | – | 28.3% |
| O=S(=O)(c1ccc(Br)cc1)c1nc(-c2ccccc2)oc1N1CCOCC1 | – | -29.8% |
| COC(=O)c1ccccc1NC(=O)c1ccc(COc2ccccc2Cl)o1 | – | -21.6% |
| COc1ccc(S(=O)(=O)c2c[nH]c(=S)[nH]c2=O)cc1Cl | – | -10.9% |
| COc1ccc(/C=N/N(C)C2=NS(=O)(=O)c3ccccc32)cc1OC | – | 4.29% |
| COCCNC(=O)CSc1c(C)cnc2c1c(=O)n(C)c(=O)n2C | – | 6.75% |
| Cc1ccc(C)c(N2CCN(S(=O)(=O)c3ccc4c(c3)C(C(C)C)C(=O)N4)CC2)c1 (stereo not drawn) | 20.6 µM (active) | – |
| O=C(NCC(c1cccnc1)N1CCc2ccccc21)c1cccc(C(F)(F)F)c1 (stereo not drawn) | 16.4 µM (active) | – |
| O=c1[nH]c2ccccc2s1 | – | -3.32% |
| O=c1oc2ccccc2c(NC2CCCCC2)c1NS(=O)(=O)c1ccc(Cl)cc1 | – | -23.5% |
| CC(C)=CCN1CCN(CCCc2ccccc2)CC1CCO (stereo not drawn) | – | -2.58% |

| SMILES | Potency | activity change, negative = growth inhibition |
| --- | --- | --- |
| CNc1ccc([N+](=O)[O-])cc1C(=O)O | – | 5.24% |
| CCOC(=O)c1cc2c(=O)n3ccccc3nc2n(CC2CCCO2)c1=NC(=O)c1ccccc1Br (stereo not drawn) | – | 4.33% |
| C=CC[C@H](CC(=O)NCCO)C(=O)N[C@@H](COC(=O)[C@@H](CC=C)Cc1ccc(F)cc1)Cc1c[nH]c2ccccc12 | 29.1 µM (active) | – |
| COc1ccc(CCNC(=O)CCCCCNC(=O)N2CCn3c2nc2ccccc23)cc1OC | – | -9.27% |
| CC(C)c1ccc(C(=O)OC2CCOC2=O)cc1 (stereo not drawn) | – | -0.715% |
| CCCC(=O)C1CCN(Cc2ccccc2)CC1 | – | 24.3% |
| O=C(NCc1ccccc1)C1c2ccccc2OCC(=O)N1CCCN1CCOCC1 (stereo not drawn) | – | -6.5% |
| Cc1ccc(OCC(=O)NCCCNC(=O)c2ccco2)cc1C | – | 11% |
| O=C(NC1(C(F)(F)F)NC(=O)N(C2CCCCC2)C1=O)c1ccco1 (stereo not drawn) | – | 29.4% |
| CCCCCCCC[n+]1cccc(C(=O)N2c3c(nc(N)[nH]c3=O)NC(C)C2C)c1 (stereo not drawn) | – | 2.22% |
| O=C(NCC(=O)N1CCN(c2ncc(C(F)(F)F)cc2Cl)CC1)c1ccc(Br)o1 | 16.4 µM (active) | – |
| O=C(Nc1nc(-c2ccc3c(c2)OCO3)cs1)c1ccncc1 | 14.6 µM (active) | – |
| COc1ccc(CNC(=O)CSc2n[nH]c(-c3ccc(F)cc3)n2)cc1 | – | -25.8% |
| CCN(CC(=O)Nc1ccc(OC)cc1)C(=O)c1ccc(=O)n(Cc2ccccc2)n1 | – | -13.1% |
| COCC1CCN(C(=O)c2ccc3oc(Cc4ccccc4)nc3c2)C1 (stereo not drawn) | – | 1.38% |
| CCNC(=O)CCc1nc(-c2ccc(C(C)(C)C)cc2)no1 | 16.4 µM (active) | – |
| CCc1cc2c(NC3CCCC3)ncnc2s1 | 7.31 µM (active) | – |
| O=C1CCCCC1C(=O)c1ccccc1 (stereo not drawn) | – | 10.3% |
| CCOC(=O)c1c(C)[nH]c(C)c1C(=O)COC(=O)/C=C/c1cccc([N+](=O)[O-])c1 | – | -20.3% |
| COc1ccc(CNS(=O)(=O)c2cc(-c3cc(C)no3)ccc2C(C)C)cc1 | 0.92 µM (active) | – |
| O=S(=O)(c1cnccc1N1CCN(/N=C/c2ccc(Br)cc2)CC1)N1CCCCC1 | 18.4 µM (active) | – |
| O=C(c1ccc2c(c1)C(=O)N(Cc1ccncc1)C2=O)N1CCN(S(=O)(=O)c2ccc(OC(F)(F)F)cc2)CC1 | – | 0.443% |
| Cc1[nH]c2ccccc2c1C(=O)CN1CCCC(C)C1 (stereo not drawn) | – | 4.31% |
| COCc1[nH]nc2c1C(C1C=CCCC1)C(C#N)=C(N)O2 (stereo not drawn) | 13 µM (active) | – |
| FC(F)(F)c1cccc(N/N=C/c2ccccc2)c1 | – | -29.8% |
| Cc1ccc(NC(=O)NCC(c2cccnc2)N2CCOCC2)cc1 (stereo not drawn) | – | -6.59% |

| SMILES | Potency | activity change, negative = growth inhibition |
| --- | --- | --- |
| COc1ccc(C(=O)Nc2onc3c2CCCC3)cc1 | – | -28.1% |
| C#CCOCCOCCOCCNc1nc(N2CCN(C(=O)C([C@@H](C)O)n3cc([C@@H](N)CCCCN)nn3)CC2)nc(N2CCN(C(=O)[C@H](CCCCN)n3cc(CN)nn3)CC2)n1 (stereo partly drawn) | – | -8.26% |
| CCCc1[nH]nc2c1C(C1CC=CCC1)C(C#N)=C(N)O2 (stereo not drawn) | 16.4 µM (active) | – |
| O=C(CCc1ccc(S(=O)(=O)NC2CCCCC2)cc1)NCc1ccccc1 | – | -18.8% |
| CC(C)C[C@H](NC(=O)Nc1cccc(C(F)(F)F)c1)C(=O)O | – | 1.51% |
| O=C(CSc1nc2ccc([N+](=O)[O-])cc2[nH]1)c1ccc(Cl)cc1 | – | -27% |
| O=C(/C=C/c1ccc([N+](=O)[O-])o1)NNC(=O)c1ccc(F)cc1 | 3.26 µM (active) | – |
| COc1cccc(N2CCN(S(=O)(=O)c3ccc4c(c3)CCCN4C(C)=O)CC2)c1 | – | -26.4% |
| CC(C)(C)C(=O)NC1CC2CCCC(C1)N2C(=O)Nc1ccccc1F (stereo not drawn) | – | 3.31% |
| O=C(O)COc1ccc(/C=N/O)cc1Br | – | -0.568% |
| O=C(Cc1c(O)c2ccccc2[nH]c1=O)NCc1ccccc1 | – | 1.16% |
| COCCN(C(=O)CCC(=O)Nc1nccs1)C(C(=O)NCCC(C)C)c1ccc(F)cc1 (stereo not drawn) | – | 8.82% |
| CCc1nn(CC(=O)N2CCN(CC)CC2)c(=O)c2cccn12 | – | -3.09% |
| COc1cccc(C(=O)NCc2ccc3c(c2)CCN3C(=O)c2ccncc2)c1 | – | -12.1% |
| CCOc1cc(/C=C(/C#N)c2ccc(Cl)cc2)cc(Cl)c1OCC(=O)O | – | -4.71% |
| O=C(O)c1ccc(Cn2c(=S)[nH]c3cc(Cl)ccc3c2=O)cc1 | – | 2.38% |
| O=C(NNC(=S)Nc1ccc(Br)cc1Cl)c1ccco1 | – | 1.82% |
| CCC1OC(C2CC2)CC2=C1C(=O)OC(C)(C)O2 (stereo not drawn) | – | -4.59% |
| CC(C)OCC(O)CN1CCN(C(c2ccccc2)c2ccccc2)CC1 (stereo not drawn) | – | -17.3% |
| CN(C)S(=O)(=O)c1cc(C(=O)Nc2ccn(C)n2)c(Cl)cc1Cl | – | -4.09% |
| Cc1cccc(Cn2c(=O)n(CCC(=O)NCCc3ccc(Cl)cc3)c(=O)c3sccc32)c1 | – | -3.17% |
| O=C(CN1CCN(c2ccc(Cl)cc2)CC1)N1CCCC1 | – | -27.3% |
| Cc1ccc(C)c(S(=O)(=O)N2CC(=O)Nc3ccccc32)c1 | – | -7.38% |
| CC(OC(=O)c1ccc(-n2cnnn2)cc1)C(=O)NCc1ccccc1 (stereo not drawn) | – | 2.67% |
| Cc1cccc(NC(=O)Cn2c(C(F)(F)F)nc3ccccc32)c1C | – | -26.9% |
